Our source for the inhibition values is PubChem BioAssay AID720700 (The Scripps Research Institute Molecular Screening Center, 2013).

The inhibition is the relative decrease from the control value, in per cent.

The whole screen tested about 370,000 compounds, of which about 3,100 (0.84%) were called active. What follows is part of a selection rich in actives, with near analogues and random picks from the rest. Values without a mark were called inactive. Cut-off read from the data, not from the text of the source: active = inhibition above about 9.5%; inactive = the rest.

Sequence of 1-phosphatidylinositol 4,5-bisphosphate phosphodiesterase gamma-1 (Homo sapiens) (P19174 whole entry, looked up): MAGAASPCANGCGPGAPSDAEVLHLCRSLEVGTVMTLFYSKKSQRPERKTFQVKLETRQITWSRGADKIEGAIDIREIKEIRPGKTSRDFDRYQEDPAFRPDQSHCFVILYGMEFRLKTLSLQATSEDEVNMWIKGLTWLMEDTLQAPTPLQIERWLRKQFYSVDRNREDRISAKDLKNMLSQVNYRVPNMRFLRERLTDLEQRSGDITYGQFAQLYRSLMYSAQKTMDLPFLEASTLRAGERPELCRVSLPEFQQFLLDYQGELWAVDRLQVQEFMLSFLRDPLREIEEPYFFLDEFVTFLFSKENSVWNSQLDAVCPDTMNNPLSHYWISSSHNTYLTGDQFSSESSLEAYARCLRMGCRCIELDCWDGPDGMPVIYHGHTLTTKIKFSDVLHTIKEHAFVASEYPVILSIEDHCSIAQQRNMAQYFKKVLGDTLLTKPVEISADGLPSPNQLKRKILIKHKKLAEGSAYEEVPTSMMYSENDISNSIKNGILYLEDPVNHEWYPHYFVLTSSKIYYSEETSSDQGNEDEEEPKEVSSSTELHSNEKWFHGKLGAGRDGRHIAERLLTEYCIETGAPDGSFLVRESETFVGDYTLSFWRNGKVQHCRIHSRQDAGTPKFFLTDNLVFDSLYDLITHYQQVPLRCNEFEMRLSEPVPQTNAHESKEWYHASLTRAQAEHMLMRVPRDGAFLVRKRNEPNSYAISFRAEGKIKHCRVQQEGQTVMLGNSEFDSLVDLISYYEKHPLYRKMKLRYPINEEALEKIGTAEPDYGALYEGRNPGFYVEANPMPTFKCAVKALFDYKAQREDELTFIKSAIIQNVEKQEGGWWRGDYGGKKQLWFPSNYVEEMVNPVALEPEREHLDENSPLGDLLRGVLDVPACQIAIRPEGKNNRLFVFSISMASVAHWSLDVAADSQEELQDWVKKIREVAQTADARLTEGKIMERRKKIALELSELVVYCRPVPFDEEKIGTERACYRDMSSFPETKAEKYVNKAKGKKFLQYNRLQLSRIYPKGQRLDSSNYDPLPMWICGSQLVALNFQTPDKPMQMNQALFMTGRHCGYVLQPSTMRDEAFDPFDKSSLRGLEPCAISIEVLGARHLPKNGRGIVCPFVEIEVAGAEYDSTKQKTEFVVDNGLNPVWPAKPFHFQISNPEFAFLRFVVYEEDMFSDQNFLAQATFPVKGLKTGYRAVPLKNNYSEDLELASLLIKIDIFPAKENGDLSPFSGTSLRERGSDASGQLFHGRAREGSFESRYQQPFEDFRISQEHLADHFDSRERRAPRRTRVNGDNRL

This test addresses 1-phosphatidylinositol 4,5-bisphosphate phosphodiesterase gamma-1 (Homo sapiens) (UniProt P19174). Kind of test: blockers of human PLCG1 activity – biochemical, fluorescence, purified enzyme, primary screen (AID 720700). As to conditions: purified PLC-gamma1, fluorogenic substrate, at 12.2 µM, active compounds read high.
Regarding `O=C(CN1CCCCC1)Nc1ccccc1C(=O)NC1CC1`, the inhibition was 3.56%.

Regarding `Cc1cccc([C@@H]2[C@@H]3C(=O)N(Cc4ccccc4)C(=O)[C@@H]3[C@]3(Cc4ccc(Cl)cc4)C(=O)N(c4cccc(Cl)c4)C(=O)N23)c1`, the inhibition was 11.3% (active).

Turning to `COC(=O)C1CN(Cc2ccc(F)cc2)CCS(=O)(=O)N1Cc1ccc(Cl)cc1` (stereo not given), the inhibition was -0.52%.

For `CC12c3ccccc3C(c3ccccc31)C1C(=O)N(Cc3cccnc3)C(=O)C12` (stereo not given), the inhibition is 1.04%.

As to `CN(CC(=O)Nc1ccccc1Cl)C(=O)COc1cccc2c1OC(C)(C)C2`, the inhibition is 11.8% (active).

On to `Cc1c(C#N)c2ncn(CC#N)c(=O)c2n1-c1ccccc1`, for which the inhibition was 9.69% (active).

For the compound `CNC(=O)n1ccc(C(=O)N2CCCCC2)n1`, the inhibition was 9.53% (active).

Consider `CCOc1cccc(-c2nnc3sc(COc4ccc(OC)cc4)nn23)c1`, for which the inhibition was 10.2% (active).

As for `NC1=CC(=O)C(=O)c2cccnc21`, the inhibition is 11.2% (active).

For `OC(CNCC1CCCO1)Cn1c2ccc(Br)cc2c2cc(Br)ccc21` (stereo not given), the inhibition was 9.98% (active).

As for `COc1ccc(NC(=O)COC(=O)CNC(=O)C2CCCCC2)cc1`, the inhibition is 0.1%.

Regarding `COc1ccc(/C=C2\CC3(OC(C)=O)CCCN2C3)cc1` (stereo not given), the inhibition is 0.44%.

As for `Clc1ccc(-n2c(COc3ccccc3)nnc2SCc2nc3ccccc3[nH]2)cc1`, the inhibition is -0.91%.

On to `CCOC(=O)Nc1ccc(S(=O)(=O)N(C)C(C)C)cc1`, for which the inhibition was 0.75%.

In the case of `Cc1ccc(C2=CCN(C)C(=O)N2c2ccc(Cl)cc2)cc1`, the inhibition was -0.42%.

`COc1ccc(-c2cc(-c3nnc(SCc4ccc([N+](=O)[O-])cc4)n3N)[nH]n2)cc1`: the inhibition was -0.19%.

Consider `O=C1N[C@@H](c2ccccc2)COC(=O)[C@H](Cc2ccc(F)cc2)C/C=C\C[C@@H]1CC(=O)N(CCO)Cc1ccccc1`, for which the inhibition was 9.59% (active).

With `CCOC(=O)N1CCN(C(=O)C[C@@H]2C(=O)N(CCc3ccc(Cl)cc3)C3=CCCC[C@]32C(=O)OCC)CC1`, the inhibition is 2.91%.

With `Oc1ccc(/C=C/c2c(F)cccc2F)c2cccnc12`, the inhibition was -12.7%.

With `CCOC(=O)C1CCN(C(=O)C(C)(C)NC(=O)Nc2ccccc2Cl)CC1`, the inhibition is 0.94%.

For `FC(F)(F)c1cccc(NC(=S)OC2CCC23CCC(c2ccccc2)CC3)c1` (stereo not given), the inhibition was -0.1%.

As to `O=C(NCc1cccs1)C1CCCN(S(=O)(=O)c2ccc([N+](=O)[O-])cc2)C1` (stereo not given), the inhibition was 3.77%.

As to `CCOC(=O)N1CCC(c2cc(=O)n(-c3ccccc3)[nH]2)CC1`, the inhibition is 9.95% (active).

For `CCOc1ccc(CCNC(=O)COC(=O)c2c(OC)cccc2OC)cc1OCC`, the inhibition is 6.67%.

With `CC(C)CNC(=O)OCc1cn(Cc2ccc(F)cc2)nn1`, the inhibition was -0.35%.

Turning to `COC(=O)C[C@H]1CC[C@H]2[C@H](COc3ccc(NC(=O)C4CC4)cc3C(=O)N2C)O1`, the inhibition is -1%.

Consider `CC1(C)CC(=O)C=C(NCCCNC2CCCCC2)C1`, for which the inhibition is 2.3%.

Regarding `CC1=NCCN1S(=O)(=O)c1cccc([N+](=O)[O-])c1`, the inhibition was -1.13%.

On to `C#CCNC(=O)C[C@H]1C[C@@]2(C(=O)OC)C(=C[C@H](C(C)C)O[C@@H]2C2CC2)N(Cc2ccco2)C1=O`, for which the inhibition is 0.18%.

Consider `COC(=O)C12C=C3CC(c4ccccc4)=C3C(=O)N1Cc1[nH]c3ccccc3c1C2` (stereo not given), for which the inhibition was -9.2%.

For `N#CCC[C@H]1CC[C@]2(CCCN(Cc3ccc(Cl)cc3)C2)O1`, the inhibition was -3.24%.

Consider `NC(c1csc(NC(=O)Nc2cccc(C(F)(F)F)c2)n1)C1CCCCC1` (stereo not given), for which the inhibition was 6.49%.

As to `Cc1ccccc1CN1CCCCC(NC(=O)c2cccc(C#N)c2)C1=O` (stereo not given), the inhibition is -2.09%.

In the case of `CCOc1ccc(Oc2c(Cl)cnn(-c3ccc(C)cc3)c2=O)cc1`, the inhibition is -4.67%.

For `CC(=O)N1CCCN(C2=Nc3ccccc3Sc3ccccc32)CC1`, the inhibition is 0.02%.

Consider `Cc1ccc(-c2nnc(SCC(=O)Nc3ccc(Oc4ccccc4)cc3)n2Cc2ccco2)cc1`, for which the inhibition is -3.01%.

With `O=C(CSc1nc2ccccc2n1Cc1ccccc1)NNC(=S)Nc1ccccc1`, the inhibition is 3.11%.

As to `C=CC1=C(C(=O)O)N2C(=O)[C@@H](NC(=O)/C(=N/OCC(=O)O)c3csc(N)n3)[C@H]2SC1`, the inhibition is 22.2% (active).

Consider `O=C(NC12CC3CC(CC(C3)C1)C2)N1CCCC(CO)C1` (stereo not given), for which the inhibition was 11.5% (active).

`COc1cccc(Cn2cc(COC(=O)Nc3ccc(F)cc3)nn2)c1`: the inhibition was -1.49%.

In the case of `C=CCn1c(SCC(N)=O)nnc1-c1ccccc1OC`, the inhibition was 1.51%.

`O=C(CN1CCCc2ccccc21)NCc1ccc(F)cc1`: the inhibition is -1.61%.

As for `O=C(Cn1cc(/C=N/NC(=O)c2cccc(C(F)(F)F)c2)c2ccccc21)Nc1ccc(F)cc1`, the inhibition was -0.8%.

`CC(C)CCn1cnc2c1c(=O)n(CC(=O)NC(N)=O)c(=O)n2Cc1ccccc1`: the inhibition was 2.87%.

As for `Oc1oc(-c2ccccc2Br)nc1/C=N/c1ccccn1`, the inhibition was -17.6%.

Consider `CC1(C(=O)NCc2ccccc2)CSCC(=O)N1CCCN1CCOCC1` (stereo not given), for which the inhibition is 10.3% (active).

In the case of `CSc1ccccc1NC(=O)c1cc(Cl)sc1Cl`, the inhibition was 3.13%.

As for `CC[C@@H](CCC(=O)N(c1ccccc1)c1ccccc1)C1CC1`, the inhibition is -1.13%.

`COc1ccc(NC(=O)CN2C(=O)C(c3ccccc3)=NC23CCCCCC3)cc1OC`: the inhibition is 1.88%.

Turning to `COC(=O)c1ccccc1NC(=O)CSc1n[nH]c(-c2ccncc2)n1`, the inhibition was 1.06%.

Take `C=CCN1C(C(=O)OC)CN(Cc2cn(Cc3ccccc3)nn2)CCS1(=O)=O` (stereo not given): the inhibition was 2.03%.

Take `CN(C(=O)CSc1nnc(N)s1)c1c(N)n(Cc2ccccc2)c(=O)[nH]c1=O`: the inhibition is -0.92%.

In the case of `COc1ccc(-n2c(COc3ccccc3)nnc2SCC(=O)Nc2ccc3c(c2)OCO3)cc1`, the inhibition is -1.32%.

Turning to `Cc1ccccc1C(=O)Nc1ccccc1Sc1ccccc1`, the inhibition was 10.7% (active).

Consider `CCOc1ccc(S(=O)(=O)NCCC(=O)NCC2CCCO2)cc1` (stereo not given), for which the inhibition is 2.41%.
